Assay outcomes deposited in PubChem BioAssay by several laboratories.
Anthrax LF inh2: inhibitors of Bacillus anthracis lethal factor protease. multiplex microsphere protease cleavage assay, LF. 360,000 tested, 0.12% active. AID 588501. P15917. inhibition, % at 10 µM; further: plate controls were buffer without enzyme for full effect and enzyme alone for no effect
BoNT F protease: inhibitors of Botulinum neurotoxin F light chain protease; AID 588497; inhibition, % at 10 µM; Multiplex microsphere protease cleavage assay, flow cytometry; 360,000 tested, 0.22% active; in the data active means inhibition above about 35%, passing the limit was not always enough; inconclusive means no clear call, values can overlap the other calls; further: plate controls were buffer without enzyme for full effect and enzyme alone for no effect
MazEF act: activators of E. coli MazEF toxin-antitoxin RNase; P0AE70; 350,000 tested, 0.32% active; FAM/BHQ RNA-DNA oligo cleavage fluorescence, 5 h; activation, % at 20 µM; AID 504720; in the data active means activation above about 50%
Target sequence (P0AE70 whole entry, looked up): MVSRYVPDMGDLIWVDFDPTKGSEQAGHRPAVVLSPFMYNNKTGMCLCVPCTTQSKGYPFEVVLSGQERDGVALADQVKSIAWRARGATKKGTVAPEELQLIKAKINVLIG
Autofluor counter: compound fluorescence in toxin protease inhibitor counterscreen. fluorescence intensity (no concentration beside the values). compound autofluorescence counterscreen, microsphere flow cytometry; active compounds read high. 360,000 tested, 3.1% active; in the data active means fluorescence intensity above about 16000; inconclusive means no clear call, values can overlap the other calls
BoNT-A LC inh2: inhibitors of Botulinum neurotoxin A light chain protease; inhibition, % at 10 µM; AID 588499; multiplex microsphere protease substrate cleavage, flow cytometry; 360,000 tested, 0.17% active; further: plate controls were buffer without enzyme for full effect and enzyme alone for no effect
An asterisk follows results filed as active; ? = inconclusive; / = no result given. Sampled rows, rich in hits. Any-hit rate of the full collection: about 3.6%. Unless noted, no stated cut-off is given here; in the data, active means inhibition above about 30%; inconclusive means no clear call, values can overlap the other calls; inactive means below that.

SMILES | Anthrax LF inh2 | BoNT F protease | MazEF act | Autofluor counter | BoNT-A LC inh2
Cc1ccc(C)c(S(=O)(=O)c2c(C)cc(C)nc2Cl)c1 | -9 | 10 | 4 | 3252 | -1
O=C(Nc1cccc(-c2cn3cccnc3n2)c1)c1ccc2c(c1)OCO2 | -5 | 12 | 5 | 19449* | ?
O=c1[nH]c(CO)nc2c1oc1ccccc12 | -10 | -6 | 3 | 2898 | 0
COC(=O)c1sc(NC(=O)c2cc3c(s2)CCCC3)nc1C | 0 | -8 | 10 | 25221* | -4
CC(C)N(C(=O)[C@H]1C[C@H](CC(=O)NCc2cccc(C(F)(F)F)c2)C(=O)N2CCc3c([nH]c4ccc(Cl)cc34)[C@]12C)C(C)C | 0 | -3 | 2 | 3270 | 0
COc1cccc(C(=O)c2ccccc2C(=O)O)c1 | 1 | 2 | / | 5288 | 0
O=C(CSc1n[nH]c(-c2ccco2)n1)N1c2ccccc2Sc2ccccc21 | -3 | 2 | 5 | 22111* | 2
CCCn1c(SCC(=O)NC(C)(C)C)nnc1-c1ccco1 | -7 | -10 | 4 | 4753 | 1
Cc1ccc2nc(-c3cccc(Br)c3)c(Cc3ccccn3)n2c1 | 4 | 2 | / | 6128 | 3
CC(C)C[C@H]1CN(CCCC[C@@H]2CNC(=O)C(=O)N2Cc2ccccc2)C(=O)C(=O)N1Cc1ccccc1 | -10 | -11 | / | 5301 | 0
Cc1ccc(C(=O)OCc2cc3ccccc3[nH]c2=O)cc1 | -1 | -2 | 7 | 7991 | 0
COc1ccc(Cc2nc3ccc(S(=O)(=O)N4CCOCC4)cc3[nH]2)cc1 | -1 | 1 | 4 | 8207 | 0
COc1ccc(-c2nn3c(-c4ccccn4)nnc3s2)cc1OC | 1 | 2 | 4 | 19421* | ?
COc1nn(CC(=O)N2N=C(C)CC2(O)C(F)F)cc1[N+](=O)[O-] (stereo not given) | 0 | -5 | 1 | 3336 | 0
CC1(C)NC(=O)N(CC(O)COc2ccc(-c3ccc(C#N)cc3)cc2)C1=O (stereo not given) | -9 | 6 | 1 | 19940* | ?
CCCC(=O)Nc1ccc(Sc2ccc([N+](=O)[O-])cc2)cc1 | -8 | -2 | 8 | 3391 | -1
COc1nc(N)c(S(=O)(=O)c2ccccc2C)cc1C#N | -6 | 10 | -14 | 19846* | 9
CCc1nc(C)ccc1OCC(=O)NCCCN(C)C | -1 | -2 | 2 | 22619* | -2
O=C1CC(C(=O)N(c2cccc(F)c2)C(C(=O)NC2CCCC2)c2ccccn2)CS1 (stereo not given) | -4 | -6 | -2 | 11376 | 0
CCCOC(=O)C1=C(C)NC2=C(C(=O)C(C(=O)OC)C(C)C2)C1c1ccc(N(CC)CC)cc1 (stereo not given) | 14 | -5 | 0 | 8869 | 1
Cc1c(C(=O)NCc2cccs2)oc2ccccc12 | -3 | -1 | -4 | 23183* | 0
O=C1CCC(C(=O)OCc2c(Cl)cccc2Cl)N1 (stereo not given) | -1 | 1 | 5 | 20438* | 0
Cc1cc(=O)n2nc(N3CCCC3C(=O)Nc3cccc(Cl)c3C)sc2n1 (stereo not given) | -5 | 19 | -20 | 20778* | -3
COC(=O)c1cc(Cl)c(NC(=O)c2cc(OC)c(OC)c(OC)c2)cc1OC | 2 | 0 | 7 | 21669* | 2
COCc1cccc(-c2csc(C(O)c3cccc(OC)c3)n2)c1 (stereo not given) | -6 | -2 | / | 3735 | 0
SMILES | Anthrax LF inh2 | BoNT F protease | MazEF act | Autofluor counter | BoNT-A LC inh2
CCOC(=O)COc1ccc2c(c1)C(=O)CC1(CCN(C(C)=O)CC1)O2 | -3 | -2 | 3 | 23933* | -2
CCN1CCc2c(sc(NC(=S)NC(=O)c3ccccc3)c2C#N)C1 | 4 | -31 | 62* | 2402 | 9
Cc1cc(C)n(C(=O)Cn2nc(C(F)F)cc2C)n1 | -2 | 4 | 12 | 21933* | 3
CCCCc1ccc(S(=O)(=O)NC(=O)C2(C)CCN2C(=O)C/C=C/c2ccccc2)cc1 (stereo not given) | -9 | -12 | / | 3062 | 0
CCOC(=O)CSc1nc2sc3c(c2c(=O)n1-c1ccccc1)CCN(C)C3 | -11 | ? | 14 | 3853 | 17
Cc1nc(SCc2cccc(F)c2)[nH]c(=O)c1C#N | -3 | 4 | 1 | 22061* | ?
C=CCSc1[nH]c(=O)cc(C)c1C(N)=O | -2 | 4 | 5 | 19287* | 2
Cc1ccccc1OCC(=O)Nc1ccc2c(c1)COC2=O | 2 | -2 | -4 | 20173* | -1
O=C1C=C(NCc2ccccc2)C2(CCCCC2)O1 | 1 | 4 | -1 | 22250* | 3
Cc1cc(=O)oc2cc(OC(=O)CCN3C(=O)c4ccccc4C3=O)ccc12 | -4 | 2 | 4 | 22230* | 2
Cc1ccc(C)c(NC(=O)c2nnn(Cc3ccccc3C)c2N)c1 | -2 | -3 | -1 | 23851* | -1
CN(C)S(=O)(=O)N1CCN(C(=O)c2ccccc2)CC1 | 6 | -5 | 3 | 4505 | 2
CCCOc1ccc(N2C(=O)CC(N(C(=O)c3ccco3)c3ccc(OCCC)cc3)C2=O)cc1 (stereo not given) | -2 | -5 | 3 | 16880* | ?
O=C(c1cc(-c2ccc(Cl)c(Cl)c2)on1)N1CCCCC1 | -7 | 0 | -1 | 11151 | 0
CC1CCCC(NC(=O)CSc2nnc(-c3cccnc3)n2N)C1C (stereo not given) | 3 | 10 | 3 | 18627* | 1
COc1ccc(Cl)cc1N(CC(=O)Nc1cccc(SC)c1)S(C)(=O)=O | -6 | 4 | 2 | 21540* | 4
COc1cc(OC)cc(C(=O)NC(C(=O)Nc2ccc3nc(C)sc3c2)C(C)C)c1 (stereo not given) | -10 | 0 | 10 | 7926 | 0
c1ccc(-n2ncc3c(NCCN4CCCCC4)ncnc32)cc1 | -1 | 6 | 3 | 3137 | 0
Cn1c(SC/C=C/c2ccccc2)nnc1-c1cccs1 | 8 | -5 | 3 | ? | 2
Cn1nccc1C(=O)Nc1nnc(C2CC2)s1 | -1 | -4 | -2 | 5409 | 0
CCOC(=O)NC1(NCC(C)C)Oc2ccccc2O1 | -6 | 0 | 3 | 16411* | 0
COc1ccccc1C(CNC(=O)c1ccc(OCc2c(C)noc2C)cc1)N1CCCC1 (stereo not given) | -3 | -4 | 3 | 15575 | -6
CCC(c1nnnn1C(C)(C)CC)N(CCCN1CCOCC1)Cc1cc2cccc(C)c2[nH]c1=O (stereo not given) | -2 | 4 | -21 | 11071 | 0
C(=N\n1cnnc1)/c1ccc2ncccc2c1 | -4 | 8 | 7 | 20485* | ?
COc1ccccc1-n1c(SCC(=O)N2CCOCC2)nc(O)cc1=O | -2 | -4 | -1 | 6167 | -1
Cc1ccc(S(=O)(=O)N(CC(=O)N/N=C\c2cccs2)c2cccc3cccnc23)cc1 | 0 | 0 | 51* | 2610 | 0
Cc1ncsc1C(=O)NCc1ccc(N2CCCC2=O)cc1 | -2 | 3 | 0 | 16227* | 0
CC(C)(C)NC(=O)c1ccc2c(c1)N(CC(=O)N1CCCC1)C(=O)C(C)(C)O2 | 8 | -11 | -11 | 2891 | 2
